Source: PubChem
A selection: hits, their analogues and other compounds. The true share with any hit is near 3.7%.
S2 tox: Viability Counterscreen for Primary qHTS for Inhibitors of ATXN expression; S2 cells (HEK-293 line with an ATXN2-luciferase reporter) viability, CellTiter-Fluor protease fluorescence, 24 h; Potency, µM (top dose mostly 56.7 µM), hits mostly cytotoxic; 400,000 tested, 0.49% active; also: nearly all actives have a fitted effect of over 40% in size
TGFb SMAD3 inh: qHTS for Inhibitors of TGF-b. HepG2 CAGA-GFP TGF-b/SMAD3 reporter, GFP fluorescence, 18 h; TGF-beta stimulated, 500 pg/mL final. Potency, µM (doses to about 46.1 µM), for inactives: at the highest dose activity, negative = inhibition, usual class: inhibitors. 410,000 tested, 1.2% active. AID 588855, 2011; also: % is scaled to controls: 0 for no effect and ±100 for the full control effect; nearly all actives have a fitted effect of over 65% in size
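HEPG2 CAGA-GFP cells (1000/well, DMEM with 1% FBS) were pre-incubated 2 h at 37 degrees C, given compound by pin tool, then stimulated with TGF-beta at 500 pg/mL final for 18 h before per-cell GFP fluorescence imaging.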
HepG2 viability: qHTS for Inhibitors of TGF-b: Cytotox Counterscreen; HepG2 CAGA-GFP viability, ATP luminescence, 18 h; Potency, µM (titrated, usually from 46.1 µM), inactives show at the top dose activity change, negative = cytotoxicity, most hits filed as cytotoxic; AID 588856, 2011; 410,000 tested, 0.76% active
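CellTiter-Glo luminescence gave cytotoxicity after 18 hours at 37 degrees C. The cells were HepG2 CAGA-GFP in 1% FBS DMEM, stimulated with 500 pg/mL TGF-beta after compound addition. %Activity was normalised to no-cell wells (complete cell-killing) and DMSO (no toxicity), and curves were fitted and classified.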
ATXN2 expr inh: Primary qHTS for Inhibitors of ATXN expression. HEK-293 ATXN2-luciferase reporter, luminescence, 24 h. Potency, µM (titrated, usually from 57 µM), for the others: at the highest dose activity change, negative = inhibition, usual class: inhibitors. 360,000 tested, 0.72% active; also: % is scaled to controls: 0 for no effect and ±100 for the full control effect; nearly all actives have a fitted effect of over 55% in size
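ATXN2-luciferase reporter cells (luciferase flanked by upstream and downstream ATXN2 gene portions) were treated 24 h at 37 °C with compounds at up to 57 uM. SteadyGlo luminescence gave expression; GF-AFC fluorescence gave viability.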
GLP1R inv ag: qHTS of GLP-1 Receptor Inverse Agonists (Inhibition Mode). Glucagon-like peptide 1 receptor (Homo sapiens), P43220. HEK293 GLP-1R CRE-luciferase, luminescence, 24 h; GLP-1R form is constitutively active. Potency, µM (doses to about 38.3 µM), without a hit: at the highest dose activity change, negative = inhibition, most hits filed as inhibitors. 410,000 tested, 1.6% active; also: % is scaled to controls: 0 for no effect and ±100 for the full control effect; nearly all actives have a fitted effect of over 55% in size
Target sequence (P43220 whole entry, looked up): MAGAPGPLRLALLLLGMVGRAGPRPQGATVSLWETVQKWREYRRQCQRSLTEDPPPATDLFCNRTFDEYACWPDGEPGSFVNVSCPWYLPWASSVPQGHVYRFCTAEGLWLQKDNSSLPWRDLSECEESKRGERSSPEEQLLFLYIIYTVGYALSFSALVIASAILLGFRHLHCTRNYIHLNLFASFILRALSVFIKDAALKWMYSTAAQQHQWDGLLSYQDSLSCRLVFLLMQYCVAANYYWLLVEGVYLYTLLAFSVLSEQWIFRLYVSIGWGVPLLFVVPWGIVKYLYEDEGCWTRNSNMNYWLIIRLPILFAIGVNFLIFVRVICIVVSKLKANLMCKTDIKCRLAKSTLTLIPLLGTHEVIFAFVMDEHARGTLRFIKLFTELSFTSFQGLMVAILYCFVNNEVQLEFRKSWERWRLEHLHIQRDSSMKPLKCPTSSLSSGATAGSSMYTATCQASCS
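Inverse agonists were sought by their lowering of basal cAMP reporter luciferase output in HEK293 cells stably carrying constitutively active human GLP-1R, after 24 h compound treatment.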
GLP1R ag: qHTS of GLP-1 Receptor Agonists; HEK293 GLP-1R CRE-luciferase, luminescence, 4-6 h; cells express a hypersensitive GLP-1R form; 380,000 tested, 0.007% active; Potency, µM (series often up to 45.6 µM), inactives show at the highest dose activation, actives largely listed as activators; AID 624172, 2012; also: % of control where 0% means no effect
The depositor's hits bear a star; [ ] = another dose, or the depositor's remark. Calls follow the shape of the dose curve; as a rule, active = well fitted curve in the direction sought with a large enough effect; inconclusive = small, poorly fitted or top-dose-only effect, or another doubt; inactive = no such curve, though single readings can be large; an effect the other way counts as inactive or inconclusive. Potency is read from the fitted curve at half-maximal effect.

How did CN1CC(=O)NC1=NC(=O)Nc1cccc(Cl)c1 do in these assays?
ATXN2 expr inh: -5%

Results for CC(C)CCn1c(Sc2nc3ccccc3o2)nc2c1c(=O)[nH]c(=O)n2C ?
S2 tox: inconclusive; TGFb SMAD3 inh: inconclusive; HepG2 viability: 9%; ATXN2 expr inh: inconclusive; GLP1R inv ag: 4.5µM*; GLP1R ag: 0%

What do the screens show for `CC(=O)Nc1ccc(S(=O)(=O)N2CCN(Cc3ccncc3)CC2)cc1`?
S2 tox: inactive; TGFb SMAD3 inh: -14%; HepG2 viability: -12%; ATXN2 expr inh: -25%; GLP1R inv ag: 3%; GLP1R ag: 3%

How did Cc1ccc(-n2cnc3scc(-c4cccs4)c3c2=O)cc1 do in these assays?
S2 tox: inactive; TGFb SMAD3 inh: inconclusive; HepG2 viability: -23%; ATXN2 expr inh: -8%; GLP1R inv ag: 10µM*; GLP1R ag: 1%

How did CCOc1cc(CNCC(C)C)c(Cl)cc1OCC(=O)Nc1ccccc1 do in these assays?
S2 tox: inactive; TGFb SMAD3 inh: 4%; HepG2 viability: -29%; ATXN2 expr inh: 5%; GLP1R inv ag: 11µM*; GLP1R ag: 15%

Results for Cc1cc(C)cc(SCc2noc(C(=O)NCC3CC3)c2C(=O)NCC2CC2)c1 ?
S2 tox: inactive; TGFb SMAD3 inh: inconclusive; HepG2 viability: -19%; ATXN2 expr inh: -25%; GLP1R inv ag: 8.9µM*; GLP1R ag: 7%

How did CCN1CCN(c2ncc3c(n2)CCN(Cc2ccc(Br)s2)C3)CC1 do in these assays?
S2 tox: inconclusive; TGFb SMAD3 inh: 63%; HepG2 viability: -18%; ATXN2 expr inh: -9%; GLP1R inv ag: 3.2µM*

How did CC(C)Cc1cc(CN2CCCC(CO)(Cc3cccc(Cl)c3)C2)[nH]n1 (stereo not drawn) do in these assays?
S2 tox: inconclusive; TGFb SMAD3 inh: inconclusive; HepG2 viability: -59%; ATXN2 expr inh: inconclusive; GLP1R inv ag: inconclusive; GLP1R ag: 5%

What do the screens show for `CSc1ccccc1NC(=O)COc1ccc(Cl)cc1Cl`?
S2 tox: inactive; TGFb SMAD3 inh: inconclusive; HepG2 viability: -35%; ATXN2 expr inh: 9%; GLP1R inv ag: inconclusive; GLP1R ag: inconclusive

Results for Cc1cc(Nc2cc(NC(=O)c3c(Cl)cccc3Cl)ccn2)nc(N)n1 ?
ATXN2 expr inh: 7.7µM*

How did CN(C)c1ccc(N=Nc2nc3ccccc3n2C)cc1 do in these assays?
TGFb SMAD3 inh: inconclusive; HepG2 viability: -130%; GLP1R inv ag: inconclusive; GLP1R ag: -9%

What do the screens show for `COc1ccc(C2C=C3CN(C(=O)OC(C)(C)C)S(=O)(=O)C3CC2OC(=O)c2cccc(C)c2)cc1` (stereo not drawn)?
TGFb SMAD3 inh: -1%; HepG2 viability: 15%

How did Cc1cc(C)c2cccnc2c1O do in these assays?
TGFb SMAD3 inh: 3.2µM*; HepG2 viability: -56%

How did COC(=O)CNC(=O)Cc1c(C)n(C(=O)c2ccc(Cl)cc2)c2ccc(OC)cc12 do in these assays?
S2 tox: inactive; TGFb SMAD3 inh: 0%; HepG2 viability: -4%; ATXN2 expr inh: 1%; GLP1R inv ag: inconclusive; GLP1R ag: 8%

How did CC(=O)Nc1nc2c(ccc3ccccc32)s1 do in these assays?
S2 tox: inactive; TGFb SMAD3 inh: inconclusive; HepG2 viability: -53%; ATXN2 expr inh: 33%; GLP1R inv ag: -7%; GLP1R ag: -3%

What do the screens show for `CSc1ccc(CCNC(=O)CCc2nnc3ccc(N4CCCCC4)nn23)cc1`?
S2 tox: inactive; TGFb SMAD3 inh: inconclusive; HepG2 viability: 2.8µM*; ATXN2 expr inh: -20%; GLP1R inv ag: 7%; GLP1R ag: 13%

Results for O=C(Nc1nc2ccccc2[nH]1)c1ccccc1F ?
S2 tox: inactive; TGFb SMAD3 inh: 1%; HepG2 viability: 2.2µM*; ATXN2 expr inh: 2%; GLP1R inv ag: inconclusive; GLP1R ag: -5%

What do the screens show for `CN(Cc1ccc(F)cc1)C(=O)c1cccc(S(=O)(=O)N2CCN(Cc3ccccc3)CC2)c1`?
S2 tox: inactive; TGFb SMAD3 inh: -21%; HepG2 viability: -10%; ATXN2 expr inh: -27%; GLP1R inv ag: inconclusive; GLP1R ag: 8%

Results for CCc1ccc(-n2nc(CO)c(C(=O)NCCCc3ccccc3)n2)cc1 ?
TGFb SMAD3 inh: -9%; HepG2 viability: 4%; GLP1R inv ag: 4%

What do the screens show for `C=C(C)CNC(=S)N/N=C/c1ccco1`?
S2 tox: inactive; TGFb SMAD3 inh: -10%; HepG2 viability: -9%; ATXN2 expr inh: 2%; GLP1R inv ag: 4.5µM*; GLP1R ag: 8%

How did CCCCOC(=O)c1c(C)oc2ccc(NS(=O)(=O)c3ccc4c5c(cccc35)C(=O)N4)cc12 do in these assays?
S2 tox: inactive; TGFb SMAD3 inh: 14µM*; HepG2 viability: -18%; ATXN2 expr inh: inconclusive; GLP1R inv ag: 9%; GLP1R ag: 4%

What do the screens show for `CC(C)(C)n1ncc2c(=O)n(Cc3ccccc3-c3ccccc3)cnc21`?
TGFb SMAD3 inh: -29%; HepG2 viability: -16%

Results for O=C(CCNC(=O)c1ccccc1Cl)Nc1nc(-c2ccccc2Cl)cs1 ?
S2 tox: inactive; TGFb SMAD3 inh: inconclusive; HepG2 viability: -29%; ATXN2 expr inh: -6%; GLP1R inv ag: 7.9µM*; GLP1R ag: 1%

How did Nc1nc(Nc2ccccc2)nc2ccccc12 do in these assays?
S2 tox: inactive; TGFb SMAD3 inh: 6%; HepG2 viability: -57%; ATXN2 expr inh: 46%; GLP1R inv ag: inconclusive; GLP1R ag: -17%

How did CC1CCCN(CCOc2ccc3ccccc3c2Br)C1 (stereo not drawn) do in these assays?
S2 tox: inactive; TGFb SMAD3 inh: inconclusive; HepG2 viability: -97%; GLP1R inv ag: 10µM*; GLP1R ag: 20%

Results for CCOc1cc(/C=N/O)ccc1OCc1ccc(F)cc1 ?
S2 tox: inactive; TGFb SMAD3 inh: -17%; HepG2 viability: -41%; ATXN2 expr inh: 24%; GLP1R inv ag: inconclusive; GLP1R ag: inconclusive
